Sampled rows, rich in hits. Any-hit rate of the full collection: about 3.3%.
AmpC inh no detg = qHTS Inhibitors of AmpC Beta-Lactamase (assay without detergent). P00811. AmpC nitrocefin hydrolysis, absorbance 480 nm, 0.0001% Triton. Potency, µM (series often up to 57.1 µM), without a hit: top-dose activity change, negative = inhibition, most hits filed as inhibitors. hit rate 0.52% among 330,000;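 note: plate controls were no compound for no effect and no enzyme for full effect; nearly all actives have a fitted effect of over 20% in size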
Target sequence (P00811 whole entry, looked up): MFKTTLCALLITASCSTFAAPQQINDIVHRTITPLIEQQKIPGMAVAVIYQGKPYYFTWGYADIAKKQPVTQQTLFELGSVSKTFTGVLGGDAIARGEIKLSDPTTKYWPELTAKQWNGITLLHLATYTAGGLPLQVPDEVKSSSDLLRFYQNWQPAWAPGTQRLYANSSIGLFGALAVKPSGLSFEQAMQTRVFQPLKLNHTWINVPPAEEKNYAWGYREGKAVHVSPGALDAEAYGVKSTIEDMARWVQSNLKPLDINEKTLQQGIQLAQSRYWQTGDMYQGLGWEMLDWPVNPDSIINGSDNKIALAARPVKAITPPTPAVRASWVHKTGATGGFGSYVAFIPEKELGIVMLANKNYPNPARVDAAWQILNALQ
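AmpC (5.3 nM in the dispensed reagent) in 20 mM phosphate pH 7.0 with 0.01% (detergent screen) or 0.0001% Triton X-100 was preincubated with compounds for 15 min at room temperature. Nitrocefin was then added from an 800 uM solution, and hydrolysis was followed at 480 nm.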
AmpC detergent = qHTS Inhibitors of AmpC Beta-Lactamase (assay with detergent); P00811; AmpC hydrolysis of nitrocefin, absorbance 480 nm, 0.01% Triton; Potency, µM (doses to about 114 µM), inactives show at the top dose activity change, negative = inhibition, hits mostly inhibitors; hit rate 0.041% among 370,000;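 note: 0% = no-compound wells and -100% = no-enzyme wells; nearly all actives have a fitted effect of over 25% in size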
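20 mM phosphate pH 7.0 + 0.01% (detergent screen) or 0.0001% Triton X-100; 5.3 nM AmpC reagent; cpd preinc 15 min RT; nitrocefin (800 uM stock) to start; A480 q20 s × 4 min; Activity was normalised to no-enzyme and no-compound control wells.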
Sm TGR inh = qHTS Assay for the Inhibitors of Schistosoma Mansoni Peroxiredoxins; hit rate 3% among 360,000; Schistosoma mansoni thioredoxin glutathione reductase (TGR), Q962Y6; Potency, µM (top dose mostly 114 µM), for the others: top-dose activity change, negative = inhibition, most hits filed as inhibitors; purified TGR, DTNB reduction, TNB absorbance 405 nm; note: nearly all actives have a fitted effect of over 60% in size
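First, TGR (20 nM dispensed) and NADPH were mixed with compound. Second, a 15 min room-temperature incubation followed. Third, further NADPH and then DTNB were added to start the reaction. Finally, TNB absorbance was monitored kinetically.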
Active calls of the source: *; ? = inconclusive; nt = no result given; [ ] = remark or other dose. Calls come from the whole dose curve; as a rule, active = well fitted curve in the direction sought with a large enough effect; inconclusive = small, poorly fitted or top-dose-only effect, or another doubt; inactive = no such curve, though single readings can be large; an effect the other way counts as inactive or inconclusive. Unless noted, % is set by controls: 0 for no effect and ±100 for the full control effect; potency is the fitted concentration of half-maximal effect.

SMILES	AmpC inh no detg	AmpC detergent	Sm TGR inh
Cc1cc(Nc2ccccc2C)n2nc(Cc3ccc(Cl)cc3)nc2n1	nt	15%	0%
COc1cc(NC(=O)CCc2c(C)nc3nc(-c4cc(OC)cc(OC)c4)nn3c2C)cc(OC)c1	nt	-9%	-5%
Cc1ccccc1NC(=S)Nc1ccc(Br)cc1	-26%	?	-22%
CCC(C)(C)n1nnnc1C(c1ccc(N(C)C)cc1)N1CCN(C2CCCCC2)CC1 (configuration not stated)	-6%	-1%	22µM*
CCc1ccc(CN2CCCC(CNS(=O)(=O)c3ccc(OC)cc3)C2)cc1 (configuration not stated)	58%	7%	7%
O=C(O)c1ccccc1N/C=C\[N+](=O)[O-]	-29%	0%	28µM*
CCC(=O)N(CCC(c1ccccc1)c1ccco1)Cc1cccs1 (configuration not stated)	47%	1%	14µM*
CCCCCCOc1ccc(C2C(=O)N(C3CCCCC3)CC(=O)N2C2CCCCC2)cc1 (configuration not stated)	nt	-5%	10%
CCc1ccccc1OCCSc1nnc(-c2cc(OC)c(OC)c(OC)c2)o1	nt	1%	-13%
O=C(CN1C(=O)C(c2ccc(F)cc2)=NC12CCCCCC2)Nc1ccccc1Cl	nt	10%	6%
CC1CCc2c(sc(NC(=O)c3cc(-c4cccc(Cl)c4)on3)c2C(N)=O)C1 (configuration not stated)	nt	15%	3%
NC(=O)C1(N2CCCCC2)CCN(C2CC(=O)N(CCc3ccccc3)C2=O)CC1 (configuration not stated)	nt	1%	?
Oc1c(Br)cc(Br)cc1/C=N/Nc1ccc(Cl)nn1	-27%	3%	-3%
COc1ccc(Cl)cc1NC(=O)CSC1=Nc2ccccc2C2=NC(CC(=O)NCc3cccs3)C(=O)N12 (configuration not stated)	nt	0%	1%
Clc1ccccc1CSc1nc(NCCc2ccccc2)c2ccccc2n1	nt	-2%	12%
COc1ccc(C[C@@H]2CN3C(=NC[C@@H]3C)N2C[C@H](C)NC(=O)CCC2CCCCC2)cc1	25%	-9%	25µM*
COc1ccc(NC(=O)c2c(NCc3cccc(OC)c3)sc3c2CCCC3)cc1	nt	8%	-33%
O=C(COC(=O)Cc1ccc(S(=O)(=O)N2CCCCC2)s1)Nc1ccc2c(c1)OCO2	-55%	?	-25%
O=C(c1ccco1)N1CCN(c2nc(C3CC3)nc3sc4c(c23)CCCC4)CC1	42%	-12%	40µM*
CCc1ccc2occ(CC(=O)Nc3c(C(=O)c4ccc(F)cc4)oc4ccccc34)c2c1	nt	-4%	0%
CC(/C=C1\SC(=S)N(NS(=O)(=O)c2ccc(C)cc2)C1=O)=C\c1ccccc1	-35%	5%	-19%
CCCCN1C(=O)/C(=C/c2ccc(N3CCCCCC3)cc2)C(=O)NC1=S	-24%	-5%	?
CCOC(=O)c1ccc(NC(=O)C(=O)NCc2ccc(/C=C(/C#N)C(=O)NCCOC)o2)cc1	-12%	-1%	6%
COc1cc(OC)c(OC)cc1CN1CCc2nc(N3CCN(C)CC3)ncc2C1	nt	8%	40µM*
CCOc1ccccc1NC(=O)CN1C(=O)CC(c2ccco2)Sc2ccccc21 (configuration not stated)	nt	23%	-18%
SMILES	AmpC inh no detg	AmpC detergent	Sm TGR inh
Cc1cccc(CNC(=O)c2sc3ncnc(N(C)C4CCCCC4)c3c2C)c1	nt	12%	4%
N#CC1=C(N)Nc2nc3ccccc3n2C1c1ccc(Cl)cc1 (configuration not stated)	13µM*	?	-14%
O=C(Nc1ccc(Cl)cc1)C1CCN(c2nc3ccccc3n3cccc23)CC1	nt	2%	-7%
Cc1ccc2nsnc2c1NC(=O)CCl	-17%	-4%	45µM*
Cc1ccc(C)n1-c1ccc(-c2ccnc(N)n2)cc1	16%	?	25µM*
CCOC(=O)C1=C(C)N=c2s/c(=C\c3ccc(O)c([N+](=O)[O-])c3)c(=O)n2C1c1ccccc1OC (configuration not stated)	-30%	-13%	-10%
Cc1ccc(C(=O)CSc2nnc(-c3ccco3)n2CC2CCCO2)cc1 (configuration not stated)	?	5%	20µM*
Oc1ccc(NC(=S)Nc2ccccc2)cc1	-24%	-10%	-6%
Fc1ccc(-n2c(-c3ccco3)nc3nc4ccccc4nc32)cc1	-34%	-15%	0%
COc1ccc2c(Sc3ccc(Cl)cc3)c(C(=O)N3CCCCC3)[nH]c2c1	nt	-2%	-11%
COC(=O)c1ccc([C@H]2Nc3ccc(S(=O)(=O)Nc4cccc(C)c4)cc3[C@H]3C=CC[C@H]32)cc1	nt	?	25µM*
COc1ccccc1C1C(C#N)=C(N)Oc2cc(C)n(CCCn3ccnc3)c(=O)c21 (configuration not stated)	-10%	1%	50µM*
Cc1ccc(NC(=O)CNC(=O)N2CC(=O)Nc3ccccc32)cc1F	-7%	-1%	2%
Cc1ccc(-c2sc(C(=O)Nc3ccc(Br)cc3)cc2CC(=O)O)cc1	nt	21%	-5%
CCC(=O)NCc1ccc2[nH]c(C)cc2c1	-25%	-1%	28µM*
COC(=O)CCCC1=CC2=CC(=O)C(C)(OC(=O)c3cccs3)C(=O)C2=CN1C1CCCC1 (configuration not stated)	96%	-1%	-33%
NC(N)=NS(=O)(=O)c1ccc(NC(=S)NC(=O)/C=C/c2ccco2)cc1	-9%	?	-36%
COc1ccc(Nc2ncc(C(=O)N3CCN(c4cccc(Cl)c4)CC3)c3ccccc23)cc1	nt	3%	-10%
Cc1ccc(Cn2c(CN3CCC(C(=O)O)CC3)cc3ccccc32)cc1	nt	-2%	-3%
CC1=Nc2cc(C(=O)NC3CCCCC3)ccc2Sc2ccc(Cl)cc21	nt	1%	-6%
Cc1ccc2nc(-c3ccc(C)s3)c(Nc3ccc4c(c3)OCCO4)n2c1	nt	1%	0%
O=C1C(NS(=O)(=O)c2ccc(Br)cc2)=C(N2CCCCC2)C(=O)c2ccccc21	-28%	3%	-18%
O=C1NC(=S)N(c2ccc(F)cc2)C(=O)/C1=C/c1ccco1	18µM*	50µM*	32µM*
CCOc1cc(CNc2ccc(O)cc2)ccc1OCc1ccc(Cl)cc1	nt	-2%	45µM*
CCC(C)NC(=O)Cn1c(=O)n(-c2ccc(Cl)c(Cl)c2)c(=O)c2c(C)c(C(=O)N(CC)CC)sc21 (configuration not stated)	nt	2%	1%
SMILES	AmpC inh no detg	AmpC detergent	Sm TGR inh
CN(C)c1ccc(-n2c(CCC(=O)O)ccc2-c2ccccc2)cc1	nt	-1%	?
Cc1ccc(NC(=O)C2CCCN2S(=O)(=O)c2ccc3nc(-c4ccccc4)[nH]c3c2)cc1F (configuration not stated)	nt	?	-1%
Cc1cccc(NC(=O)CN2C(=O)CCc3ccccc32)c1C	nt	13%	-1%
Cc1ccc(Sc2ccc(N3CCCC(C(=O)Nc4ccc(F)cc4F)C3)nn2)cc1 (configuration not stated)	nt	10%	-4%
COc1ccc(-c2nn(-c3ccccc3)cc2CNCCN2CCOC2=O)c(F)c1	57%	0%	0%[57.1 µM]
Oc1ccc(CNc2cccc(F)c2F)c2cccnc12	-19%	-10%	0.11µM*
CCOC(=O)c1c(C)oc2c1c(C(c1cccnc1)N1CCOCC1)c(O)c1ccccc12 (configuration not stated)	98%	-2%	1.3µM*
CCc1nn(Cc2c(C)cc(C)cc2C)c(=O)c2cc3cc(C)ccc3n12	nt	1%	-5%
CCCNC(=O)c1ccc(-c2nc(CS(=O)(=O)c3ccc(C)cc3)c(C)o2)cc1	nt	3%	40µM*
CC(=O)n1cc(/C=N/NC(=O)c2ccc(Cl)cc2)c2ccccc21	-25%	1%	-5%

Screening data as filed in PubChem.
